Data published in PubChem BioAssay.
The source made the active and inactive calls. How the calls were made is not given here.

Test: Brca1-Bard1 BiLC signal decrease – luminescence, single concentration, counter-screen for Mdm2/MdmX interaction inhibitor project, confirmation (AID 504668)
Settings: Brca1/Bard1 bimolecular luciferase complementation counterscreen, at 8 µM, active compounds read high
In the case of `Cc1cc(C)nc(N/N=C/c2cc(Br)ccc2O)n1`, the inhibition is reported as 26.2% (active).
In the case of `C=CCc1cccc(/C=N/NC(=O)CNc2ccccc2)c1O`, the inhibition is reported as 32.9% (active).
In the case of `CCN(C[C@H]1N[C@@](CC)(C(=O)OC)[C@H]2C(=O)N(Cc3ccccc3)C(=O)[C@@H]12)S(=O)(=O)c1ccc(-c2ccccc2)cc1`, the inhibition is reported as 34% (active).
With `O=C1C(=C2SCCCS2)CC/C1=C\c1ccc(F)cc1` the inhibition was 25.5% (active).
For `CC(C)(C)c1ccc(OCC(=O)N/N=C/c2cc(Br)ccc2OC(=O)c2ccco2)cc1`, the inhibition was 27% (active).
In the case of `CCOC(=O)c1cnc(-n2nc(C)cc2C)nc1NNc1nc(-c2ccccc2)cc(-c2ccccc2)n1`, the inhibition is reported as 25% (active).
In the case of `CN1CCN(C(=O)CCCN2C(=O)/C(=C/c3ccccc3)SC2=S)CC1`, the inhibition is reported as 30.5% (active).
In the case of `Cc1ccc(O)c(CNCCNCc2cc(C)ccc2O)c1`, the inhibition is reported as 32.6% (active).
For `CCCC(=O)NC(c1ccco1)c1cc(Cl)c2cccnc2c1O` (stereo not given), the inhibition was 23.3% (active).
For `O=C(Nc1nc(-c2ccccn2)cs1)c1cccc(-n2cnnn2)c1`, the inhibition was 26.2% (active).
With `CC(C)(C)c1cc(NCCCn2ccnc2)n2ncc(-c3ccc(Cl)cc3)c2n1` the inhibition was 34.9% (active).
For `O=C(NC(Cc1c[nH]c2ccccc12)C(=O)Nc1ccc(OC(F)(F)F)cc1)c1cccs1` (stereo not given), the inhibition was 25.7% (active).
With `CCN1CCN(c2ccc(Nc3ccnc4ccccc34)cc2)CC1` the inhibition was 29.8% (active).
For `Cc1cc(C(=O)NC2CCCc3c2cnn3-c2cccc(C)c2C)no1` (stereo not given), the inhibition was 23.6% (active).
In the case of `COc1cc(/C=C2\CC/C(=C\c3cc(OC)c(O)c(OC)c3)C2=O)cc(OC)c1O`, the inhibition is reported as 25.6% (active).
In the case of `COc1ccc2[nH]c(C(=O)N/N=C/c3ccc(O)cc3O)cc2c1`, the inhibition is reported as 31.2% (active).
With `COc1cccc(CNc2ncnc3ccc(-c4c(C)noc4C)cc23)c1` the inhibition was 31% (active).
For `OC(c1cc(C(F)(F)F)nc2c(C(F)(F)F)cccc12)C1CCCCN1` (stereo not given), the inhibition was 35.8% (active).
In the case of `COc1ccc(-n2nc(C(=O)c3cccs3)cc(-c3nc4ccccc4[nH]3)c2=N)cc1`, the inhibition is reported as 30.8% (active).
In the case of `CC(C)Cn1c(=O)c(C(=O)Nc2ccccc2S(N)(=O)=O)c(O)c2ccccc21`, the inhibition is reported as 26.4% (active).
With `COc1ccc(O)c(/C=N/NC(=O)c2ccc(OCc3cccc(Br)c3)cc2)c1` the inhibition was 32.8% (active).
In the case of `C=CC[n+]1c(/C=C2\C=Cc3cc(C)ccc3N2CC)ccc2ccccc21`, the inhibition is reported as 28.5% (active).
In the case of `C=C(C(=O)c1ccccc1)C(C)CC(=O)c1ccccc1` (stereo not given), the inhibition is reported as 32.4% (active).
In the case of `COc1ccc(-c2oc3ncnc(NCCCN(C)C)c3c2-c2ccc(OC)cc2)cc1`, the inhibition is reported as 28.6% (active).
With `CCOC(=O)Cn1c(-c2nonc2NC(=O)c2ccccc2F)nc2ccccc21` the inhibition was 34.7% (active).
With `O=C(Nc1nc(-c2ccccc2)cs1)c1ccccc1NS(=O)(=O)c1ccc(F)cc1` the inhibition was 25.5% (active).
In the case of `O=Cc1[nH]c2ccccc2c1N(C(=O)CCl)c1ccc([N+](=O)[O-])cc1`, the inhibition is reported as 25.5% (active).
In the case of `CC(C)(C)c1cc(C(=O)N/N=C/c2ccccc2O)n(-c2ccccc2)n1`, the inhibition is reported as 28.9% (active).
With `O=C(CCCN1C(=O)/C(=C\c2cccs2)SC1=S)Nc1ccc(O)cc1` the inhibition was 31.8% (active).
With `COc1ccc2cc3c(N)nn(C(=O)c4cccc([N+](=O)[O-])c4)c3nc2c1` the inhibition was 32.1% (active).
For `COc1ccc(C(C)=O)cc1CSc1nnc(-c2ccc(Cl)cc2)n1-c1ccccc1`, the inhibition was 25.6% (active).
In the case of `CCc1ccc2[nH]c3nc(N/N=C/c4ccc(O)cc4O)nnc3c2c1`, the inhibition is reported as 29.3% (active).
With `Oc1ccc2ccccc2c1N=Nc1ccccn1` the inhibition was 28% (active).
For `CCOC(=O)C1=C(c2ccccc2)NC(=O)NC1c1ccc(O)c(Cl)c1` (stereo not given), the inhibition was 30.5% (active).
In the case of `Cc1ccc(-n2c(C)cc(/C=c3/sc4nc5ccccc5n4c3=O)c2C)cc1`, the inhibition is reported as 27.7% (active).
With `CCN(CC)S(=O)(=O)c1ccc2c(c1)C(=NO)c1cc(S(=O)(=O)N(CC)CC)ccc1-2` the inhibition was 23.7% (active).
In the case of `COc1ccc(Cl)cc1NC(=O)c1nnn(CC(=O)Nc2ccc(OC)c(OC)c2)c1N`, the inhibition is reported as 31.7% (active).
For `Cc1cccc(Cn2nc(C(C)(C)C)cc2C(=O)Nc2ccc(F)cc2)c1`, the inhibition was 31.2% (active).
For `C=CC(=O)N1c2ccccc2Sc2ccc(NC(=O)OCC)cc21`, the inhibition was 35.2% (active).
In the case of `OC(CNCc1ccc(-c2ccccc2)cc1)c1ccccc1` (stereo not given), the inhibition is reported as 26.9% (active).
